Experimental data published in PubChem BioAssay AID485313 (National Center for Advancing Translational Sciences (NCATS), 2010).
About 7,600 (2.4%) of roughly 320,000 compounds were called active. Roughly 3% stayed inconclusive and do not appear here. Calls come from the whole dose curve; as a rule, active = well fitted activation curve with a large enough effect; inconclusive = small, poorly fitted or top-dose-only effect; inactive = no such curve, though single readings can be large or run the other way. The entries come from a sample that favours actives as a whole.

Assay: qHTS Assay for NPC1 Promoter Activators; note: nearly all actives have a fitted effect of over 60% in size; for activation: % of control where 0% means no effect
Conditions: Huh7 NPC1 promoter luciferase reporter, 24 h; series mostly up to 9.22 µM; activation: at the top concentration
Text: NIH Chemical Genomics Center [NCGC] NIH Molecular Libraries Probe Production centers Network [MLPCN] MLPCN Grant: MH089375-01A1 Assay Submitter (PI): Yiannis A. Ioannou NCGC Assay Overview: Niemann Pick Type C (NPC) is a rare neurodegenerative lipidosis that is characterized by lipid storage in the endosomal/lysosomal system. Treatment modalities for this devastating disease are currently non-existent due to the severe obstacles associated with accessing the central nervous system with proteins or genes. The majority of mutations causing NPC disease are missense mutations that are distributed throughout the length of the NPC1 protein, with the most prevalent being the I1061T allele. Although NPC1 mutant proteins may be functional, they are typically trapped in the ER due to misfolding. […] We have developed and optimized a cell based luciferase reporter assay in 1536 well format for the identification of up-regulators of the mutant NPC1 promoter.
The NPC1 promoter is cloned in front of the luciferase reporter gene, therefore NPC promoter activation results in luciferase expression. Frozen stock of the NPC1 promoter transfected Huh7 cells were obtained from the laboratory of Dr. Yiannis Ioannou (The Mount Sinai School of Medicine, New York, NY). Cells were propagated and maintained at NCGC in medium containing RPMI-1640 supplemented with 10% FBS, 2mM L-glutamine, and 50ug/ml penicillin/streptomycin. Cells were harvested in and plated for assays in OP-MEM I reduced-serum medium supplemented with 10% FBS. The Amplite luciferase reporter gene assay kit was purchased from ABD Bioquest and prepared/stored according to manufacturers recommendations. qHTS Assay Setup: 1.#Dispensed 5ul of Huh7 cells stably expressing NPC1-luciferase at a density of 1500 cells per well 1536-well plates. 2.#Incubate cells at 37C, 5% CO2, and 95% humidity for 2 hours. 3.#Transferred 23nl per well of compound in DMSO solution. 4.#Incubated at 37C, 5% CO2, and 95% humidity for 24 hours. 5.#Dispensed 3ul per well of Amplite reagent(ABD Bioquest) per well. 6.#Incubate at ambient for 10 minutes. 7.#Read using the luminescence protocol on the ViewLux plate reader (Perkin Elmer).
Potency is the fitted concentration of half-maximal effect.

Structure (SMILES)	activation	Potency
COC(=O)Cc1[nH]n(-c2nc3ccccc3s2)c(=O)c1C(C)=Nc1ccc(OC)cc1	-16% (inactive)	–
O=c1[nH]c2cccnc2n1-c1ccc([N+](=O)[O-])cc1	2.63% (inactive)	–
O=C(CCc1ccccc1)Nc1cccc(-c2nnc(-c3ccco3)o2)c1	15.9% (inactive)	–
CSCC[C@H](NC(=O)OC(C)(C)C)C(=O)N/N=C/c1cc2ccc(C)cc2nc1Cl	-1.66% (inactive)	–
CCOC(=O)CSc1nnc(-c2cccc(Br)c2)o1	-1.59% (inactive)	–
COc1ccc(/C=N/NC(=O)c2ccc3c(c2)OCCO3)c(OC)c1	1.77% (inactive)	–
CC(=O)NCCC(=O)Nc1cc(S(=O)(=O)N2CCCCC2)ccc1Oc1cccc(C)c1	-0.163% (inactive)	–
CCOc1ccc2nc(C(=O)N3CCCC(C)C3)sc2c1 (configuration not stated)	–	2000 nM (active)
CC1(C)O[C@@H]2[C@H](O1)[C@@H](CO)O[C@H]2n1c(N2CCCCC2)nc2c(N)ncnc21	-3.42% (inactive)	–
CCN1/C(=C/C(=S)Nc2ccccc2)Sc2ccccc21	–	3980 nM (active)
CCN1CCN(C(=O)CSc2ccc(C)cc2)CC1	29.7% (inactive)	–
C/C(=N\Nc1ncc(Cl)cc1Cl)c1cccs1	–	1780 nM (active)
CCCCN(C(=O)C(CCSC)N1C(=O)c2ccccc2C1=O)c1c(N)n(CCC)c(=O)[nH]c1=O (configuration not stated)	-1.59% (inactive)	–
CCc1ccc(NC(=O)N2CCN(c3ccccc3)CC2)cc1	9.63% (inactive)	–
O=C(NC1=NCCS1)c1ccc(Cl)s1	–	2510 nM (active)
COc1ccc(OC)c(/C=C/C(=O)OCC(=O)Nc2ccc3c(c2)OCCO3)c1	-4.86% (inactive)	–
CC(=O)NC(NC(=S)Nc1c(C)n(C)n(-c2ccccc2)c1=O)C(Cl)(Cl)Cl (configuration not stated)	-2.49% (inactive)	–
COc1ccc(NC(=O)CSc2nc3ccccc3c(=O)n2C)cc1	-9.03% (inactive)	–
CC(C)c1ccc(NC(=O)COC(=O)c2ccc(CN3CCCC3=O)cc2)cc1	1.59% (inactive)	–
Cn1c(-c2ccc(C(F)(F)F)cc2)cc2onc(-c3ccccc3)c2c1=O	–	398 nM (active)
CN(C)S(=O)(=O)c1ccc(C(=O)NCC2(N3CCOCC3)CCCCC2)cc1	-6.14% (inactive)	–
COc1cccc(NC(=O)CN(C)C(=O)CSC(=S)N2CCCC2)c1	-0.0559% (inactive)	–
O=C(c1cc2ccccc2o1)N1CCN(S(=O)(=O)c2ccc(Cl)s2)CC1	9.97% (inactive)	–

Structure (SMILES)	activation	Potency
COc1cccc(C(=O)Nc2cc3c(cc2Br)OCCCO3)c1	–	2820 nM (active)
CN1CCN(c2ccc(NC(=O)c3ccccc3)cc2)CC1	–	2510 nM (active)
Cc1ccc(NC(=O)Nc2ccc3oc(C)nc3c2)cc1	–	1120 nM (active)
O=C(Nc1nc2ccccc2s1)c1ccc2c(c1)OCO2	–	562 nM (active)
Cc1ccc(CSc2ccc(S(=O)(=O)N3CCCCC3)cn2)cc1	0.776% (inactive)	–
COc1ccccc1OCCOc1ccc(/C=N/n2cnnc2)cc1	-0.813% (inactive)	–
O=C(NCCN1CCOCC1)c1cccc(S(=O)(=O)Nc2ccc(F)cc2)c1	-2.61% (inactive)	–
CCc1cc(C(=O)Nc2nnc(C3CC3)s2)sc1C	29.4% (inactive)	–
C=CCC1(CC=C)CCCN1C(=O)c1cc(COc2ccc(-n3cncn3)cc2)on1	-27% (inactive)	–
Brc1ccc2nc(N3CCCC3)sc2c1	–	2000 nM (active)
Cc1ccc(SCC(=O)c2cc(C)c(OC(=S)N(C)C)c(C)c2)cc1	–	2510 nM (active)
COc1ccc(/C=N/NC(=O)Nc2ccc3nsnc3c2)c(OC)c1	-0.0419% (inactive)	–
O=C(Cn1c(-c2cncs2)nc2ccccc21)NC1CCCC1	-3.48% (inactive)	–
CC(C)c1ccc(C(=O)NCCCc2ccccc2)cc1	–	2820 nM (active)
CN(C)C(CNC(=O)c1ccc(OCc2cn3ccccc3n2)cc1)c1ccco1 (configuration not stated)	15.6% (inactive)	–
COc1ccc2ccn(C)c2c1	0.38% (inactive)	–
CCN(CC)S(=O)(=O)c1ccc2[nH]c(=O)cc(C(=O)N(C)C3CCS(=O)(=O)C3)c2c1 (configuration not stated)	-0.834% (inactive)	–
CC(C)CC(=O)NC(=S)NCc1ccccc1	-1.14% (inactive)	–
Cc1cc(C)c(C#N)c(SCC(=O)N(CC(C)C)C2CCS(=O)(=O)C2)n1 (configuration not stated)	-2.59% (inactive)	–
CC(=O)Nc1ccc(C(=O)Nc2nc(-c3cc(C)n(Cc4ccccc4)c3C)cs2)cc1	-1.99% (inactive)	–
COc1ccccc1CNC(=O)CCCN1C(=O)NC2(CCCC2)C1=O	-1.89% (inactive)	–
COc1ccccc1-n1ccnc1SCC(=O)NC(C)(C)C	-0.961% (inactive)	–
COc1ccc(-c2nnc3ccc(SCc4ccccc4)nn23)cc1	2.4% (inactive)	–

Structure (SMILES)	activation	Potency
Brc1ccccc1C1Nc2cccc3cccc(c23)N1	-5.12% (inactive)	–
Cc1cccc(C)c1OC(=O)CSc1nnc(-c2ccccc2)o1	-0.799% (inactive)	–
Cc1ccccc1NC(=O)Cc1nc(COC(=O)c2ccc(C(F)(F)F)cc2)cs1	-2.66% (inactive)	–
O=C(CNC(=O)c1ccccc1Br)NNC(=O)c1cccs1	-6.99% (inactive)	–
CC(C)CC(COCc1ccc(Cl)cc1)N1CCN(C(=O)c2ccc(C(F)(F)F)cc2)CCC1=O (configuration not stated)	-5.4% (inactive)	–
Nc1nonc1C(=O)NCCc1ccccc1	-0.723% (inactive)	–
CCOC(=O)C1=C(c2ccccc2)O/C(=C(/C(=O)OC)C(F)(F)F)S1	10.5% (inactive)	–
CC(C)(C)c1csc(NC2=NS(=O)(=O)c3ccccc32)n1	–	1410 nM (active)
CCN(C(=O)CSc1ncnc2c1cnn2-c1ccccc1)C1CCS(=O)(=O)C1 (configuration not stated)	5% (inactive)	–
O=C(NNc1ncnc2c1cnn2-c1ccccc1)c1ccco1	1.26% (inactive)	–
O=C(c1ccncc1)N1CCN(c2ccc3ccccc3n2)CC1	-0.852% (inactive)	–
CCOC(=O)c1cn[nH]c1NC(=S)Nc1ccccc1	–	2820 nM (active)
Cc1nnc2n1N=C(c1ccccc1)CS2	-2.53% (inactive)	–
Cc1cccc(NC(=O)COc2ccc(Br)cc2C)n1	–	2820 nM (active)
O=C(Cc1nc2ccccc2[nH]c1=O)c1ccc(Cl)cc1	–	3160 nM (active)
Cc1ccc(C(=O)N/C(=C/c2cccs2)C(=O)NCC2CCCO2)cc1 (configuration not stated)	-0.594% (inactive)	–
Cc1cc(C)c(S(=O)(=O)N2CCC(C(=O)OCc3c(C)noc3C)CC2)c(C)c1	-2.63% (inactive)	–
CCN(CC)S(=O)(=O)c1ccc(CNC(=O)CN2C(=O)NC3(CCc4ccccc43)C2=O)cc1 (configuration not stated)	-1.9% (inactive)	–
CCOC(=O)c1ccc(NC2Nc3cc(C)nn3S2)cc1 (configuration not stated)	2.46% (inactive)	–
CC(NC(=O)c1ccc(S(=O)(=O)Nc2ccccc2)cc1)c1ccc(S(N)(=O)=O)cc1 (configuration not stated)	4.89% (inactive)	–
CCc1ccc(C(=O)N2CCN(S(=O)(=O)c3sc(C(=O)O)c(C)c3C(=O)O)CC2)cc1	-3.15% (inactive)	–
